Structures can show the parent of a compound that is named as a salt. ± gives the standard deviation of the averaged measurements.
Columns and labels:
Test in all cases: cell viability (% of vehicle); higher = less cytotoxic
Conditions in all cases: 10 µM; 72 h
[1] = test system: HCI01 (cells of a triple-negative basal-like breast cancer xenograft)
[2] = test system: HCI03 (cells of an ER-positive luminal breast cancer xenograft)
[3] = test system: HCI09 (cells of a triple-negative luminal androgen receptor type breast cancer xenograft)
[4] = test system: HCI11 (cells of an ER-positive luminal breast cancer xenograft)
[5] = test system: UCD52 (cells of a triple-negative basal-like breast cancer xenograft)
[6] = test system: WHIM2 (cells of a triple-negative basal-like breast cancer xenograft)
[7] = test system: WHIM30 (cells of a triple-negative basal-like breast cancer xenograft)
[8] = test system: HCI13 (cells of an ER-positive luminal breast cancer xenograft)
[9] = test system: HCI16 (cells of a triple-negative basal-like breast cancer xenograft)
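Further: PDX cells carrying CMV promoter-driven luciferase, viability read as total photon flux per second by IVIS imaging following D-luciferin, vehicle control 0.1% DMSO.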

SMILES	cell viability [1]	cell viability [2]	cell viability [3]	cell viability [4]	cell viability [5]	cell viability [6]	cell viability [7]	cell viability [8]	cell viability [9]
COCCCOc1ccnc(C[S+]([O-])c2nc3ccccc3[nH]2)c1C (stereo unspecified) [Rabeprazole sodium]	167 ± 75	197	82.4 ± 28	115	178 ± 5.8	135 ± 15	–	–	–
CC(=O)OCC(=O)[C@@]12N=C(C)O[C@@H]1C[C@H]1[C@@H]3CCC4=CC(=O)C=C[C@]4(C)[C@H]3[C@@H](O)C[C@@]12C [Deflazacort]	107 ± 38	141	137 ± 32	133	–	119 ± 14	145 ± 3.2	–	–
Oc1ccc(OCc2ccccc2)cc1 [Monobenzone]	187 ± 11	180	–	157	167 ± 14	145 ± 23	–	181 ± 4.9	153
CCC(=O)OC1(C(=O)CCl)C(C)CC2C3CC(F)C4=CC(=O)C=CC4(C)C3(F)C(O)CC21C (stereo unspecified) [Halobetasol Propionate]	159 ± 6.9	152	133 ± 96	133	191 ± 18	113 ± 9.6	–	–	–
CC12C=CC(=O)C=C1CCC1C3CC(O)C(O)(C(=O)CO)C3(C)CC(O)C12F (stereo unspecified) [Triamcinolone]	117 ± 18	176	112.2 ± 0.86	130	121 ± 8.9	121 ± 18	185 ± 5.1	–	–
O=C(O)CC(O)CC(O)C=Cc1c(C2CC2)nc2ccccc2c1-c1ccc(F)cc1 (stereo unspecified) [Pitavastatin]	119 ± 18	125	102 ± 19	–	74.9 ± 9.2	93.6 ± 47	92.2 ± 11	–	171
Nc1nc2[nH][nH]nc-2c(=O)n1 [Azaguanine-8]	158 ± 48	146	137 ± 21	–	102 ± 55	96.01 ± 0.31	119 ± 14	150 ± 9.1	–
C#CC1(O)CCC2C3CCc4cc(O)ccc4C3CCC21C (stereo unspecified) [Ethinyl Estradiol]	107 ± 7.8	119	103 ± 15	102	84 ± 3.5	107 ± 25	109 ± 21	–	93.3
CC1CC2C3CCC4=CC(=O)C=CC4(C)C3(F)C(O)CC2(C)C1(O)C(=O)CO (stereo unspecified) [Betamethasone]	130 ± 41	177	145 ± 32	175	183 ± 2.4	130 ± 27	184 ± 37	–	–
CCOC(=O)OC1(C(=O)OCCl)CCC2C3CCC4=CC(=O)C=CC4(C)C3C(O)CC21C (stereo unspecified) [Loteprednol etabonate]	90.8 ± 59	196	150 ± 70	123	158 ± 33	105 ± 11	198 ± 12	–	–
O[C@@H]1CO[C@H]2[C@@H]1OC[C@@H]2O [Isosorbide]	115 ± 23	147	103 ± 2.9	102	99.9 ± 3.7	107.6 ± 0.11	112 ± 15	–	116
CCc1c2c(nc3ccc(OC(=O)N4CCC(N5CCCCC5)CC4)cc13)-c1cc3c(c(=O)n1C2)COC(=O)[C@]3(O)CC [Irinotecan HCl Trihydrate]	70.8 ± 22	165	120 ± 25	–	104 ± 17	68 ± 3.8	107 ± 19	114 ± 15	105
CC(C)c1c(C(=O)Nc2ccccc2)c(-c2ccccc2)c(-c2ccc(F)cc2)n1CCC(O)CC(O)CC(=O)[O-].CC(C)c1c(C(=O)Nc2ccccc2)c(-c2ccccc2)c(-c2ccc(F)cc2)n1CCC(O)CC(O)CC(=O)[O-].[Ca+2] (stereo unspecified) [Atorvastatin Calcium]	89.2 ± 4.2	138	89.2 ± 26	–	47.7 ± 2.3	43.7 ± 10	158 ± 5.3	95.72 ± 0.31	140
CC1(C)O[C@@H]2C[C@H]3[C@@H]4CCC5=CC(=O)C=C[C@]5(C)[C@@]4(F)[C@@H](O)C[C@]3(C)[C@]2(C(=O)CO)O1 [Triamcinolone Acetonide]	147.2 ± 1.3	171	183 ± 20	111	198 ± 18	89.1 ± 12	–	–	–
CCCc1nc2c(C)cc(-c3nc4ccccc4n3C)cc2n1Cc1ccc(-c2ccccc2C(=O)O)cc1 [Telmisattan]	107 ± 23	111	113 ± 59	101	122.3 ± 0.62	85 ± 18	146 ± 1.6	–	116
CC1(C)O[C@@H]2C[C@H]3[C@@H]4CCC5=CC(=O)C=C[C@]5(C)[C@H]4[C@@H](O)C[C@]3(C)[C@]2(C(=O)CO)O1 [Desonide]	84.8 ± 63	176	117 ± 43	125	144 ± 8.6	96.1 ± 15	127 ± 17	–	–
CC(=O)OCC(=O)C1(O)CCC2C3CCC4=CC(=O)C=CC4(C)C3C(O)CC21C (stereo unspecified) [Prednisolone Acetate]	119 ± 47	185	134 ± 37	123	152.4 ± 0.65	97.2 ± 1.2	182 ± 22	–	–
CC1CC2C3CC(F)C4=CC(=O)C=CC4(C)C3(F)C(O)CC2(C)C1(O)C(=O)CO (stereo unspecified) [Flumethasone]	144 ± 49	180	140 ± 56	145	166 ± 22	93.2 ± 12	163 ± 5.2	–	–
CC(C)n1c(C=CC(O)CC(O)CC(=O)[O-])c(-c2ccc(F)cc2)c2ccccc21.[Na+] (stereo unspecified) [Fluvastatin Sodium]	91.3 ± 15	135	61.2 ± 11	–	54.9 ± 4.7	59.6 ± 0.62	113 ± 11	–	135
CCCCC(=O)OC1(C(=O)CO)C(C)CC2C3CCC4=CC(=O)C=CC4(C)C3(F)C(O)CC21C (stereo unspecified) [Betamethasone Valerate]	120 ± 12	169	148 ± 34	124	161 ± 9.9	88.9 ± 29	194 ± 17	–	–
CC1CC2C(C(O)CC3(C)C2CCC3(O)C(=O)CO)C2(C)C=CC(=O)C=C12 (stereo unspecified) [Methylprednisolone]	145 ± 24	156	123 ± 34	136	154 ± 11	119 ± 8.1	194 ± 12	–	–
CN(C)Cc1c(C(=O)NCCOc2ccc(C(=O)NO)cc2)oc2ccccc12	–	128	70.8 ± 49	9.68	–	80.6 ± 8.5	–	56.1 ± 17	–
Cc1cnc(Nc2ccc(OCCN3CCCC3)cc2)nc1Nc1cccc(S(=O)(=O)NC(C)(C)C)c1	–	173	133 ± 44	138	196 ± 55	43.8 ± 0.93	–	61.6 ± 12	161

SMILES	cell viability [1]	cell viability [2]	cell viability [3]	cell viability [4]	cell viability [5]	cell viability [6]	cell viability [7]	cell viability [8]	cell viability [9]
CCCc1nc(C(C)(C)O)c(C(=O)OCc2oc(=O)oc2C)n1Cc1ccc(-c2ccccc2-c2nn[nH]n2)cc1 [Olmesartan medoxomil]	–	150	110 ± 1.2	162	168 ± 28	105 ± 20	177 ± 30	128 ± 2.5	182
COC1=CC(=O)C[C@@H](C)[C@]12Oc1c(Cl)c(OC)cc(OC)c1C2=O [Griseofulvin]	127 ± 7.9	–	141 ± 30	98.7	136 ± 24	121 ± 36	190 ± 15	128 ± 5.8	128
Nc1ccccc1NC(=O)c1ccc(CNC(=O)OCc2cccnc2)cc1 [Entinostat (MS-275,SNDX-275)]	–	109	119 ± 130	–	–	75.7 ± 17	–	58.7 ± 7.4	–
O=c1[nH]c(=O)n(C2CC(O)C(CO)O2)cc1I (stereo unspecified) [Idoxuridine]	165 ± 77	–	106 ± 8.6	106	112 ± 6.1	–	116.3 ± 1.1	–	129
CC(=O)c1c(C)c2cnc(Nc3ccc(N4CCNCC4)cn3)nc2n(C2CCCC2)c1=O.O=S(=O)(O)CCO	154 ± 77	–	78 ± 29	154	105 ± 7.7	103 ± 13	145 ± 2.8	179 ± 75	180
OCC1OC(O)C(O)C(O)C1O [Dextrose (D-glucose)]	123.4 ± 0.67	–	106 ± 1.3	125	88.77 ± 0.6	105 ± 3.9	153 ± 12	124 ± 6.9	110
COc1ccccc1Oc1c(NS(=O)(=O)c2ccc(C(C)(C)C)cc2)nc(-c2ncccn2)nc1OCCO.O [Bosentan Hydrate]	–	124	87.8 ± 26	101	125 ± 8.9	87.1 ± 8.3	184 ± 2.7	172 ± 36	–
CCC(CO)Nc1nc(NCc2ccccc2)c2ncn(C(C)C)c2n1 (stereo unspecified) [Roscovitine (Seliciclib,CYC202)]	80.4 ± 47	–	55.1 ± 22	176	145 ± 25	90.4 ± 1.3	123 ± 4.2	77.4 ± 2.6	138
CC(=O)OCC(=O)C1CCC2C3CCC4=CC(=O)CCC4(C)C3CCC12C (stereo unspecified) [Deoxycorticosterone acetate]	–	132	95.7 ± 46	112	139 ± 19	140 ± 10	164 ± 12	141 ± 23	135
CN1CCN(c2ccc3c(c2)NC(=C2C(=O)N=c4cccc(F)c4=C2N)N3)CC1 [Dovitinib (TKI-258, CHIR-258)]	92.5 ± 18	–	49.8 ± 24	79	125 ± 32	69.8 ± 20	104 ± 1.8	–	–
Nc1nc(NC2CC2)c2ncn(C3C=CC(CO)C3)c2n1 (stereo unspecified) [Abacavir]	173 ± 35	–	–	118	–	179 ± 28	–	193 ± 30	121
CC12CCC(=O)C=C1C1CC1C1C2CCC2(C)C1C1CC1C21CCC(=O)O1 (stereo unspecified) [Drospirenone]	–	150	178 ± 190	–	–	39.5 ± 12	–	84.8 ± 24	–
Cl.Nc1ccc(N=Nc2ccccc2)c(N)n1 [Phenazopyridine HCl]	196 ± 12	–	–	136	–	191 ± 47	–	–	200
CCN(CC)CCOc1ccc(C(=C(Cl)c2ccccc2)c2ccccc2)cc1.O=C(O)CC(O)(CC(=O)O)C(=O)O [Clomiphene citrate]	–	51.5	34.9 ± 3.9	95.8	62.5 ± 0.63	35.1 ± 12	146 ± 15	39.3 ± 1.4	134
O=C(C=CC=Cc1ccc2c(c1)OCO2)N1CCCCC1 [Piperine]	158 ± 4	–	–	134	–	117 ± 0.57	111.83 ± 0.044	–	131
C[C@@H]1C\C=C/C=C\C=C/C=C\[C@H](O[C@@H]2O[C@H](C)[C@@H](O)[C@H](N)[C@@H]2O)C[C@@H]2O[C@](O)(C[C@@H](O)C[C@H]3O[C@@H]3/C=C\C(=O)O1)C[C@H](O)[C@H]2C(=O)O [Natamycin]	–	137	121 ± 19	146	156 ± 48	103 ± 9.2	199 ± 34	144.5 ± 1.4	–
Nc1ccccc1NC(=O)c1ccc(CNc2nccc(-c3cccnc3)n2)cc1 [Mocetinostat (MGCD0103, MG0103)]	–	87	78.4 ± 73	5.73	–	109 ± 13	–	150 ± 160	–
Nc1nc(NC2CC2)c2ncn(C3C=CC(CO)C3)c2n1.O=S(=O)(O)O (stereo unspecified) [Abacavir sulfate]	161 ± 13	–	–	139	196 ± 5.3	128 ± 5.2	–	134 ± 16	157
Cc1[nH]c2ccccc2c1CCNCc1ccc(C=CC(=O)NO)cc1 [Panobinostat (LBH589)]	–	130	68.3 ± 34	–	–	36.5 ± 3	–	45 ± 8.7	–
O=c1c(-c2ccc(O)cc2)coc2cc(O)ccc12 [Daidzein]	146 ± 37	155	–	114	149 ± 13	119 ± 7.2	–	–	180
CC[C@]1(O)C[C@H]2CN(CCc3c([nH]c4ccccc34)[C@@](C(=O)OC)(c3cc4c(cc3OC)N(C=O)[C@H]3[C@@](O)(C(=O)OC)C(OC(C)=O)[C@]5(CC)C=CCN6CC[C@]43C65)C2)C1.O=S(=O)(O)O (stereo partly specified) [Vincristine]	–	111	91.3 ± 26	112	85.1 ± 13	90.5 ± 12	153 ± 16	42.2 ± 2.8	200
O=C(O)C1=CC(=NNc2ccc(S(=O)(=O)Nc3ccccn3)cc2)C=CC1=O [Sulfasalazine]	–	124	119 ± 9.1	137	100 ± 5	105 ± 8.7	181 ± 26	161 ± 27	180
